# Source: PubChem (National Center for Advancing Translational Sciences (NCATS))
# MCF10A rereplic – DNA re-replication induction in MCF 10a cells; 350,000 compounds, 2.9% hits; Potency, µM (top dose mostly 46.1 µM), hits mostly activators; MCF 10A DNA re-replication, Hoechst nuclear intensity, 48 h; also: nearly all actives have a fitted effect of over 50% in size
# KB-V1 MDR tox – kills drug-selected multidrug resistant KB-V1 cells; KB-V1 MDR cells viability, CellTiter-Glo, 72 h; Potency, µM (top dose mostly 46.1 µM), actives largely listed as cytotoxic; 400,000 compounds, 3.4% hits; AID 1347076; also: nearly all actives have a fitted effect of over 60% in size
#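 Compound-treated KB-V1 multidrug-resistant cells, 72 h, 37 degrees C; viability by CellTiter-Glo. Fitted qHTS curves give the values.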
# TSG101-PTAP inh – blocks PTAP/TSG101 interaction to inhibit HIV-1 budding. Fluorescence polarization, FITC-PTAP peptide / Tsg101 binding. Potency, µM (titrated, usually from 115 µM), most hits filed as inhibitors. Q99816. 340,000 tested, under 10 active. AID 493005; active = well fitted inhibition curve with a large enough effect in the main read-out, with a control signal flat, not every such curve was filed as active; inconclusive = small, poorly fitted or top-dose-only effect, or effect the other way, or a change in a side signal; inactive = no such curve, though single readings can be large or run the other way
# Target sequence (Q99816 whole entry, looked up): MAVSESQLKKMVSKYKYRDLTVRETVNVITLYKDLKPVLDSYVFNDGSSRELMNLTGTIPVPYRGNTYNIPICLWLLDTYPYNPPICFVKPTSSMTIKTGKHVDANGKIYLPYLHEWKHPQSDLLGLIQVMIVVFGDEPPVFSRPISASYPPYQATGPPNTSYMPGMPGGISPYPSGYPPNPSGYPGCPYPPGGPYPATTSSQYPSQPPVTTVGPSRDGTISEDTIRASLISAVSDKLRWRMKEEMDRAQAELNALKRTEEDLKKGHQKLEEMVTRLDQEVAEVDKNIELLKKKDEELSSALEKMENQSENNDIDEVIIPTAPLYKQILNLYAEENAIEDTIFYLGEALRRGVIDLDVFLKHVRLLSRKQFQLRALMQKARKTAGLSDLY
#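 Steps: Tsg101 binding domain dispensed (10 uM final), compounds pinned in DMSO, FITC-labeled PTAP-motif peptide added (50 nM final); after 20 min binding at room temperature, polarization measured.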
# KB-3-1 tox – KB-3-1 parental cell cytotoxicity | KB-3-1 viability, CellTiter-Glo ATP luminescence, 72 h | Potency, µM (top dose mostly 46.1 µM), hits mostly cytotoxic | 400,000 compounds, 1.4% hits; also: nearly all actives have a fitted effect of over 60% in size
#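 Here the drug-naive KB-3-1 line serves as comparator for MDR sub-line selectivity; cells received compound titrations, 72 h at 37 °C, then CellTiter-Glo readout.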
# RGS4 inhibitor – inhibitors of human regulator of G protein signaling 4; P49798; Transcreener GDP fluorescence polarization, RGS4-accelerated GTP hydrolysis; Potency, µM (series often up to 114 µM), most hits filed as inhibitors; 390,000 compounds, 0.039% hits; AID 504845; also: nearly all actives have a fitted effect of over 75% in size
# Target sequence (P49798 whole entry, looked up): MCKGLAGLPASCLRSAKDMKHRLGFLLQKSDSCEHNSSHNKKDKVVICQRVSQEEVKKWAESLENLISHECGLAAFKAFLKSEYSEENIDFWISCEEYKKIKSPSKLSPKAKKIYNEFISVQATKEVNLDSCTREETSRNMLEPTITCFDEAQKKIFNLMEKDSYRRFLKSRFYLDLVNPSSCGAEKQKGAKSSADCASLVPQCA
#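 MLSMR compounds (23 nl, pin-transferred) preincubated 10 min at room temperature with a 500nM (2x) first reagent, then RGS4 at 900nM (2x) plus Transcreener GDP mix added; fluorescence polarization (620/688 nm) read before and after 90 min at 30 °C.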
# SW480 rereplic – inducers of DNA re-replication in SW480 colon cancer cells; SW480 DNA re-replication, Hoechst DNA content imaging, 48 h; Potency, µM (highest dose often 46.1 µM), actives largely listed as activators; 340,000 compounds, 1.8% hits; also: nearly all actives have a fitted effect of over 55% in size
#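 Per well, 250 cells were exposed to pinned compound for 48 hr. Nuclear DNA was visualised with Hoechst (40 min, 37 C) and total object intensity recorded by fluorescence scanning.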
# Hits are given with their value; . = inactive; ? = inconclusive; / = no result shown; [ ] = another dose, or the depositor's remark. Hits are enriched below; roughly 6.6% of the tested compounds scored in any of these assays. Unless noted, calls follow the shape of the dose curve; as a rule, active = well fitted curve in the direction sought with a large enough effect; inconclusive = small, poorly fitted or top-dose-only effect, or another doubt; inactive = no such curve, though single readings can be large; an effect the other way counts as inactive or inconclusive.
SMILES,MCF10A rereplic,KB-V1 MDR tox,TSG101-PTAP inh,KB-3-1 tox,RGS4 inhibitor,SW480 rereplic
CC(Oc1ccccc1F)C(=O)N1CCC(c2nc3ccccc3o2)CC1 (stereo unspecified),/,/,/,/,.,/
Cc1cc(C(F)(F)F)c(C#N)c(SCC(=O)Nc2nc3ccccc3s2)n1,?,?,?,.,.,/
C1COCCNCCOCCOCCOCCN1,.,.,.,.,.,10µM
COc1cc2ccccc2cc1C(=O)N1CCN(C(C)=O)CC1,.,.,.,.,.,?
COc1cc(OC)c(OC)cc1/C=C1\CCC/C(=C\c2cc(OC)c(OC)cc2OC)C1=O,16.4µM,?,.,?,.,?
CCOCCCNC(=O)c1cc2c(=O)n3cccc(C)c3nc2s1,.,.,.,.,.,.
O=c1c2cc(NC(=S)NCCCN3CCC(Cc4ccccc4)CC3)ccc2nc2n1CCCCC2,.,?,.,23µM,.,?
CC(=O)Nc1ccc(S(=O)(=O)N2CCC(c3nnnn3-c3ccccc3)CC2)cc1,/,/,/,/,.,/
Cc1nnc(NCc2ccccc2)c2c1nnn2Cc1ccccc1Cl,/,.,/,.,.,/
CCCCn1c(SCC(=O)Nc2cc(C)on2)nc2c1c(=O)n(C)c(=O)n2C,.,15µM,.,.,.,.
c1ccc(CNc2ncnc3c2ncn3Cc2ccccc2)cc1,/,.,/,.,.,/
O=C(Nc1nccs1)c1cccc(N2C(=O)c3cccc4c([N+](=O)[O-])ccc(c34)C2=O)c1,3.7µM,?,.,?,.,7.3µM
CCOC(=S)SCC(=O)Nc1nc(-c2ccccc2)cs1,21µM,?,.,6.5µM,.,?
NCC(c1ccccc1)(c1ccccc1)c1ccccc1,.,20.6µM,.,?,.,?
O=C(NCc1cccnc1)/C(=C/c1ccc(-c2ccc(Cl)cc2)o1)S(=O)(=O)c1ccccc1,9.2µM,?,.,.,?,9.2µM
COc1ccc(NC(=O)CC(C)=O)c(OC)c1,.,.,.,.,.,.
COc1ccc(C(CNc2ncnc3sc(C)c(C)c23)N(C)C)cc1 (stereo unspecified),?,10.3µM,.,?,.,?
Cc1ccc(Nc2nc(N)nc(CN3CCN(Cc4ccc5c(c4)OCO5)CC3)n2)cc1Cl,?,?,.,21µM,.,.
O=C(CN1C(=O)c2cccnc2Oc2ccc(Cl)cc21)Nc1cccc(C(F)(F)F)c1,/,.,/,.,.,/
CCOc1ncccc1C(=O)NCc1ccccc1,.,/,/,/,/,.
O=C(CSc1nc2ccccc2[nH]1)c1ccc2c(c1)OCO2,.,18.4µM,.,.,.,.
O=C1NC(=O)C(=Cc2ccccc2[N+](=O)[O-])S1,21µM,?,.,?,.,?
CCCn1c(NCc2ccco2)nc2c1c(=O)n(C)c(=O)n2C,.,15µM,.,?,.,.
CC(C)NS(=O)(=O)c1ccc(OCC(=O)Nc2ccc(F)cc2F)cc1,.,16µM,/,.,.,.
COc1cccc(-c2csc(N3CCN(CC(=O)NNC(=O)c4ccc(Cl)cc4)CC3)n2)c1,.,?,.,.,.,.
SMILES,MCF10A rereplic,KB-V1 MDR tox,TSG101-PTAP inh,KB-3-1 tox,RGS4 inhibitor,SW480 rereplic
Nc1[nH]n(-c2ccccc2)c(=O)c1N=Nc1ccc2c(c1)OCO2,.,.,.,?,.,.
COc1ccc(/C=C2\CC/C(=C\c3ccc(OC)c(OC)c3)C2=O)cc1OC,?,?,.,18.4µM,.,?
CCCCN1C(=O)c2ccc(C(=O)Nc3ccc(C)c(S(=O)(=O)N(C)C)c3)cc2C1=O,.,12µM,.,?,.,.
COc1ccc(CCNC(=O)Nc2ccc3c(c2)c(=O)n(C)n3Cc2ccc(F)cc2)cc1OC,/,.,/,.,/,/
Cc1ccccc1-c1nc(CN2CCC(C(=O)NCc3ccccc3Cl)CC2)c(C)o1,/,.,/,.,.,/
CC(OC(=O)c1cccs1)C(=O)NC1CCCCC1C (stereo unspecified),?,.,.,.,.,.
CCCCOc1ccc(C(=O)Nc2cccc(-c3nc4cccnc4s3)c2)cc1,/,/,/,/,.,/
COc1cc2c(c(OC)c1OC)C(=O)CC2,.,.,.,.,.,.
COCCNC(=O)C(=O)Nc1ccc2c(c1)N(S(=O)(=O)c1cccs1)CCC2,?,?,.,?,.,2.59µM
COc1ccc(NC(=O)C2CCC(CNS(=O)(=O)c3ccc4c(c3)C(C)(C)C(=O)N4C)CC2)cc1 (stereo unspecified),/,.,/,.,.,/
CCCN(CCC)C(=O)Cc1ccc(F)cc1,.,.,.,.,.,.
CC(C)C(=O)N1CCC(c2nc(-c3ccc(S(=O)(=O)N4CCCC4)cc3)no2)CC1,.,12µM,.,.,.,.
O=C(NCCc1ccccc1)C(=O)NCCC1CCCCN1S(=O)(=O)c1cccs1 (stereo unspecified),.,2.3µM,.,.,.,.
CC(C)Cc1nc2oc3c(NCCCN4CCOCC4)ncnc3c2c2c1CCC2,.,.,.,?,.,?
Cc1ccc(CNC(=O)C2CC(c3cc(C(F)(F)F)cc(C(F)(F)F)c3)=NO2)o1 (stereo unspecified),9.2µM,.,.,.,.,?
Cc1ccc2oc(=O)c(S(=O)(=O)c3ccc(F)cc3)cc2c1,/,.,/,.,.,/
CC1CCN(C(=O)c2ccc(NC3=C(Cl)C(=O)N(Cc4ccccc4)C3=O)cc2)CC1,23µM,.,.,?,.,?
NC(=O)c1cc[n+](CC2=C(C(=O)O)N3C(=O)[C@@H](NC(=O)[C@H](c4ccccc4)S(=O)(=O)[O-])[C@@H]3SC2)cc1,.,/,/,/,/,.
CCc1ccc(NC(=O)c2ccc3c(c2)N(Cc2ccc(C)cc2)CCS3)cc1,/,.,/,.,.,/
COc1cccc(C(=O)N(Cc2ccc(N(C)C)cc2)Cc2ccco2)c1,/,/,/,/,.,/
CCN(CC)c1ccc(CN2CCCCCC2)cc1,?,18.4µM,.,?,.,?
CCOC(=O)c1c(C)[nH]c(=S)c(C#N)c1-c1ccc(Cl)cc1,?,.,.,.,.,.
Cn1c(=NC(=O)CCl)sc2ccccc21,15µM,?,.,.,?,?
COc1cc(C#Cc2c(-c3cncn3C)n(C)c3ccc(-c4ccc(OC)nc4)cc23)cc(OC)c1,?,?,.,?,.,.
